A selection: hits, their analogues and other compounds. The true share with any hit is near 0.58%.
PINK1 expr mod: A Quantitative High throughput Screen to Identify Chemical Modulators of PINK1 Expression; PINK1 immunofluorescence, high-content cytometry, 24 h; Potency, µM (top dose mostly 76.6 µM), without a hit: top-dose activation (PINK1 increase), actives largely listed as activators; 0.2% of 410,000 active; active = well fitted activation curve with a large enough effect; inconclusive = small, poorly fitted or top-dose-only effect; cell line not stated here; also: potency is read from the fitted curve at half-maximal effect; % of control where 0% means no effect; nearly all actives have a fitted effect of over 65% in size
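Fluorescence from anti-PINK1 antibody, together with nuclear and cell stains, was scanned on a laser-scanning cytometer. Before staining, stable-line cells were incubated 24 hours with compounds at 5 concentrations; primary antibody 12 h at 10 degrees C.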
IL2 activator: qHTS of IL-2 Activators | IL-2 activation reporter assay, cell-based qHTS; stimulated with anti-CD3/CD4/CD28 beads; in transgenic mouse T cells | activation, % (series mostly up to about 46 µM) | 0.065% of 360,000 active | AID 652025, 2013; in the data active = activation above about 50%; inconclusive = mostly about 30% to 49%; also: 0% is about no effect
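Using fluorescent plate cytometry, EGFP and DsRed are detected in transgenic mouse T cells stimulated 18 h at 37 degrees C with antibody-coated beads after 60 min compound pretreatment.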
PKM2 act: qHTS Assay for Activators of Human Muscle isoform 2 Pyruvate Kinase. Pyruvate kinase PKM (Homo sapiens), P14618. purified PKM2, Kinase-Glo ATP luminescence, activation; response scale: 0% is enzyme alone, no compound. Potency, µM (titrated, usually from 57.5 µM), inactives show top-dose activation, hits mostly activators. 0.34% of 260,000 active. AID 1631, 2009; also: potency is read from the fitted curve at half-maximal effect; % is scaled to controls: 0 for no effect and ±100 for the full control effect; nearly all actives have a fitted effect of over 55% in size
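Kinase-Glo luminescence reports ATP generated from ADP (0.1 mM) and PEP (0.5 mM) by purified hPK-M2 after 1 h at room temperature, pH 7.2 imidazole buffer; intermediate enzyme activity allows detecting inhibitors and activators.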
B2AR arrestin: qHTS assay of beta-arrestin-biased ligands of beta2-adrenergic receptor. Potency, µM (series often up to 46.1 µM), for the others: top-dose activation, hits mostly activators. 0.02% of 330,000 active. Beta-2 adrenergic receptor (Homo sapiens), P07550. beta-arrestin recruitment to beta2AR, cell-based reporter;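 also: potency is read from the fitted curve at half-maximal effect; 0% = DMSO controls and full agonism = EC100 isoproterenol or metaproterenol; nearly all actives have a fitted effect of over 65% in size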
Target sequence (P07550 whole entry, looked up): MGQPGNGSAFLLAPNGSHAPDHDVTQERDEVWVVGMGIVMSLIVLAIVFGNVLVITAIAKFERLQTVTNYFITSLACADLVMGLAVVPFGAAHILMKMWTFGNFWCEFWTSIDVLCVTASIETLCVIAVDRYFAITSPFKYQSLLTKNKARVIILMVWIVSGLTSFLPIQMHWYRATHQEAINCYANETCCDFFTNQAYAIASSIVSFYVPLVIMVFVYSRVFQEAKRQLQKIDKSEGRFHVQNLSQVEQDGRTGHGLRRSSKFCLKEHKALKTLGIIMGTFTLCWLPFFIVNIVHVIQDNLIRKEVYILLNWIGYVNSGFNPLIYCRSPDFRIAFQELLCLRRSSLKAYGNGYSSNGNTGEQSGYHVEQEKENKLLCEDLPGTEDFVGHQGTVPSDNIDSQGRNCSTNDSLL
Epigenetic derep: Quantitative High-Throughput Screen for Regulators of Epigenetic Control | AID 1865, 2009 | murine LDR cells, GFP reporter derepression, 30 h | 0.2% of 280,000 active | Potency, µM (titrated, usually from 53.9 µM), without a hit: top-dose GFP activation, hits mostly activators; also: potency is read from the fitted curve at half-maximal effect; % of control where 0% means no effect; nearly all actives have a fitted effect of over 60% in size
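Readout is the number of GFP-expressing murine LDR cells, counted by cytometry following washing. Cells were treated with compound for 30 h at 37 C; the stably integrated CMV-GFP locus is normally silent.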
* hit, by the source's call; ? = inconclusive; / = no result given; [ ] = dose if it differs, or a comment. Unless noted, calls follow the shape of the dose curve; as a rule, active = well fitted curve in the direction sought with a large enough effect; inconclusive = small, poorly fitted or top-dose-only effect, or another doubt; inactive = no such curve, though single readings can be large; an effect the other way counts as inactive or inconclusive.

SMILES | PINK1 expr mod | IL2 activator | PKM2 act | B2AR arrestin | Epigenetic derep
c1csc(-c2nnc(NC3CCCCC3)c3ccccc23)c1 | 31.6µM* | 0.6 | 0.7% | 0.0% | 4.4%
COc1cc2c(cc1NC(=O)COc1ccccc1OC)oc1ccccc12 | 14.1µM* | -1.8 | -2.3% | -0.1% | -4.6%
N#C/C(=N\Nc1ccc(S(=O)(=O)N2CCc3ccccc32)cc1)C(N)=S | ? | 0.9 | 19.2% | 0.0% | -0.6%
COc1ccc(-c2ccc(-c3noc(C)n3)c(OC)n2)cc1 | 15.8µM* | -0.8 | 5.6% | 0.0% | -1.0%
Cc1ccc(CN(C)C(=O)c2ccc(S(=O)(=O)N(C)c3ccccc3)cc2)o1 | 0.5% | -0.6 | / | 0.1% | /
CCn1c(NC(=O)c2cccc(Cn3cc(Cl)cn3)c2)nc2ccccc21 | 18.3% | -4.0 | 5.4% | 5.9% | -1.0%
CCC1CN(CCNC(=O)c2cc3ccccc3oc2=O)Cc2cc(OC)ccc2O1 (centres undefined) | 0.4% | / | / | / | /
COc1ccc(NC(=O)c2sc3nc4c(cc3c2N)CN(Cc2ccccc2)CC4)c(OC)c1 | 3.2% | / | / | / | 7.08µM*
O=C(N/N=C/c1ccccn1)c1cc(-c2ccc(Br)cc2)nc2ccccc12 | -1.2% | 1.5 | -3.1% | 0.4% | ?
O=C1S/C(=C/c2ccc(N3CCOCC3)o2)C(=O)N1Cc1c(F)cccc1Cl | ? | 12.5 | ? | -1.0% | 2.51µM*
CCOc1ccc(S(=O)(=O)N2CCc3cc(OC)c(OC)cc3C2)cc1 | 1.4% | -0.4 | 15.8µM* | -0.1% | 0.0%
CCCCCOC(=O)c1[nH]c2c(c1C)C(=O)CC(c1ccco1)C2 (centres undefined) | 4.9% | -3.9 | 15.8µM* | -0.7% | 10.3%
O=C(N/N=C/c1ccc(-c2ccc([N+](=O)[O-])cc2)o1)C(O)c1ccccc1 (centres undefined) | 3.1% | -3.1 | -0.3% | -0.4% | -1.0%
COC(=O)c1ccc(C(=O)NCC2Cc3cc(F)cc(-c4cncnc4)c3O2)cc1 (centres undefined) | 0.5% | / | / | / | /
CCN1CCCC1CNC(=O)c1cnn(-c2nccc(-c3ccco3)n2)c1C1CC1 (centres undefined) | -1.2% | / | / | / | /
Cc1nc(SCC(=O)c2cc3ccccc3oc2=O)c(C#N)c(-c2cccs2)c1C(=O)Nc1ccccc1 | 39.8µM* | -4.7 | -1.9% | -0.2% | 0.5%
CN(C)CCCN1C(=O)c2cccc3c(Br)ccc(c23)C1=O | -1.5% | -0.2 | -0.9% | -0.3% | ?
CCC(C(=O)NCc1cc(OC)ccc1OC)n1nc(C)c2sc3ccccc3c2c1=O (centres undefined) | 0.4% | / | / | / | -3.2%
CCN=C1S/C(=C\c2ccc(N3CCOCC3)cc2C)C(=O)N1CC | 15.4% | -1.8 | -2.4% | -0.7% | 0.0%
Cc1oc2c(C)c(O)ccc2c(=O)c1-c1nncn1-c1ccccc1 | 3.1% | -0.3 | 17.8µM* | 0.0% | 7.7%
O=C1c2cccc3c([N+](=O)[O-])ccc(c23)C(=O)N1c1ccc(Cl)cn1 | -0.6%[38.3 µM] | -3.6 | -0.4% | -3.0% | 14.1µM*
Cc1ccc2nc(SCC(=O)NCC3Cc4cccc(-c5nc(C)cnc5C)c4O3)[nH]c2c1 (centres undefined) | 2.0% | / | / | / | /
O=C1/C(=C/c2ccncc2)SC(=S)N1Nc1ccccc1 | 8.0% | -2.6 | 5.7% | -0.2% | -2.4%
CCn1cc(Br)c(C(=O)NC(C)c2ccccc2)n1 (centres undefined) | 1.2%[38.3 µM] | 71.7* | -2.6% | / | 0.0%
CCc1cc2c(N=Nc3c(O)[nH]c4ccccc34)ncnc2s1 | ? | 68.0* | -7.7% | -0.5% | 22.4µM*
O=C(CN1CCOCC1)NN=C(c1ccccc1)c1ccccc1 | 0.9% | -2.8 | -1.0% | -2.0% | -0.3%
COc1cc(=O)n2c(c1C(=O)NC(C)c1ccco1)CCN(C(=O)c1cc(C)cc(C)c1)CC2 (centres undefined) | 1.2% | / | / | / | /
Cc1csc(SCC(=O)c2ccc(S(=O)(=O)N3CCOCC3)cc2)n1 | -1.9% | -3.1 | 28.2µM* | 0.4% | -0.7%
COC(=O)c1c(OCc2ccccn2)cc(=O)n2c1CCN(Cc1ccc3c(c1)CCCN3C)CC2 | 2.4% | / | / | / | /
COCCn1c(=O)c(-c2cccc(C#N)c2)nc2cnc(Nc3ccccc3)nc21 | 25.1µM* | / | / | / | /
